This passage reports growth results from PubChem BioAssay (NCI).

The structures appear in SMILES notation. About 83,000 compounds went through this panel and 20% of them were active in at least one assay; those are over-represented in the sample as a whole.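 Activity criterion: percent growth below 10, measured after cells in 96-well plates were exposed to a single compound concentration for 48 hours.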 A number with no mark means an inactive call. Calls of active or inactive are those of the source.

Among the test systems are RPMI-8226 leukemia; OVCAR-8 ovarian; OVCAR-5 ovarian; OVCAR-4 ovarian; SK-OV-3 ovarian; IGROV1 ovarian; OVCAR-3 ovarian; HS 578T breast; NCI/ADR-RES ovarian; T-47D breast; BT-549 breast; MDA-MB-435 melanoma; SW-620 colon; MCF7 breast; HCT-116 colon; HCC-2998 colon; KM12 colon.
Holding throughout (test): NCI-60 one-dose screen, 48 h (100 = growth as untreated, 0 = no growth, -100 = all killed)
What all share (conditions): 10 µM unless noted

In the case of `Br/C(=N\Nc1nn[nH]n1)c1ccccc1`, the growth was 102% in the test with RPMI-8226 leukemia; 103% in the test with OVCAR-8 ovarian; 102% in the test with OVCAR-5 ovarian; 107% in the test with OVCAR-4 ovarian; 98.6% in the test on SK-OV-3 ovarian; 111% with IGROV1 ovarian. In addition, the growth in the test with OVCAR-3 ovarian was 120%; in the test on HS 578T breast, 99.4%; in the test on NCI/ADR-RES ovarian it was 100%; in the test with T-47D breast it was 101%; in the test with BT-549 breast it was 99%; with MDA-MB-435 melanoma, 111%. In addition, the growth in the test with SW-620 colon is 102%; in the test on MCF7 breast, 95.3%; with HCT-116 colon, 104%; with HCC-2998 colon, 118%; in the test on KM12 colon it was 114%.
In the case of `CCN(CC)CCOC(=O)c1cccnc1`, the growth with RPMI-8226 leukemia was 91.4%; in the test with OVCAR-8 ovarian, 97.6%; in the test with OVCAR-5 ovarian, 96.4%; with OVCAR-4 ovarian, 90.1%; in the test with SK-OV-3 ovarian, 96.1%; in the test on IGROV1 ovarian, 103%. Besides, the growth is 107% in the test with OVCAR-3 ovarian; 92% with HS 578T breast; 101% in the test with NCI/ADR-RES ovarian; 96.6% in the test on T-47D breast; 105% in the test on BT-549 breast; 96.3% in the test with MDA-MB-435 melanoma. The growth in the test on SW-620 colon is 103%; in the test on MCF7 breast, 95.1%; in the test on HCT-116 colon, 98.1%; in the test with KM12 colon it was 103%.
Turning to `COc1cc(N2C(=O)C=CC2=O)ccc1N1C(=O)C=CC1=O`, the growth was 103% in the test with RPMI-8226 leukemia; 110% with OVCAR-8 ovarian; 103% in the test with OVCAR-5 ovarian; 102% in the test on OVCAR-4 ovarian; 110% in the test on SK-OV-3 ovarian; 115% in the test on IGROV1 ovarian. The growth with OVCAR-3 ovarian was 104%; in the test on HS 578T breast, 102%; in the test with NCI/ADR-RES ovarian, 106%; with T-47D breast, 77.4%; in the test on BT-549 breast, 95.3%; in the test on MDA-MB-435 melanoma, 109%. In addition, the growth with SW-620 colon was 85.4%; in the test on MCF7 breast, 98.8%; in the test on HCT-116 colon, 107%; in the test on HCC-2998 colon it was 114%; in the test on KM12 colon it was 109%.
Regarding `COc1ccc(-c2nc(Nc3nc4ccccc4[nH]3)nc(N)c2C#N)cc1`, the growth in the test with RPMI-8226 leukemia was 94%; with OVCAR-8 ovarian it was 103%; with OVCAR-5 ovarian, 104%; with OVCAR-4 ovarian, 102%; with SK-OV-3 ovarian, 102%; in the test on IGROV1 ovarian it was 59.1%. Also, the growth in the test on OVCAR-3 ovarian was 111%; in the test with HS 578T breast, 129%; with NCI/ADR-RES ovarian, 103%; in the test on T-47D breast, 97.1%; with BT-549 breast, 86.4%; in the test with MDA-MB-435 melanoma it was 117%. Further, the growth was 108% in the test on SW-620 colon, 90.2% with MCF7 breast, 93.8% in the test with HCT-116 colon and 108% with KM12 colon.
Regarding `CCCCCCCCCC(C)NC(=O)CCl` (stereo not drawn), the growth with RPMI-8226 leukemia was 97.6%; in the test on OVCAR-8 ovarian it was 88.3%; in the test on OVCAR-5 ovarian, 107%; in the test on OVCAR-4 ovarian, 89.4%; with SK-OV-3 ovarian, 103%; in the test with IGROV1 ovarian, 25.6%. Also, the growth in the test on OVCAR-3 ovarian was 89.3%; in the test on HS 578T breast, 102%; with NCI/ADR-RES ovarian, 101%; with T-47D breast, 82.6%; in the test with BT-549 breast it was 88.8%; in the test on MDA-MB-435 melanoma, 96.3%. The growth in the test with SW-620 colon is 103%; in the test with MCF7 breast it was 86.2%; in the test with HCT-116 colon, 95.7%; in the test with HCC-2998 colon it was 103%; in the test with KM12 colon it was 101%.
Consider `C/C=C(/C)C(=O)OC1C=C(CO)C(=O)C(OC(=O)/C(C)=C\C)C1C(C)C` (stereo not drawn), for which the growth with RPMI-8226 leukemia was -39.4% (active); in the test with OVCAR-8 ovarian, -22.7% (active); in the test with OVCAR-5 ovarian it was -76.6% (active); with OVCAR-4 ovarian, -48.8% (active); with SK-OV-3 ovarian, 16.4%; in the test with IGROV1 ovarian, -77% (active). In addition, the growth with OVCAR-3 ovarian was -89.1% (active); in the test with HS 578T breast, 28.8%; in the test with NCI/ADR-RES ovarian, -6.28% (active); in the test with BT-549 breast it was -32.7% (active); with MDA-MB-435 melanoma, -78.7% (active); in the test with SW-620 colon, -59% (active). For the same compound, the growth in the test with MCF7 breast was -16.6% (active); with HCT-116 colon it was -76.1% (active); in the test on HCC-2998 colon, -85.9% (active); in the test with KM12 colon, -41.3% (active).
Regarding `Cc1ccc(C(=O)C(Br)C(Br)c2ccccc2)cc1` (stereo not drawn), the growth in the test with RPMI-8226 leukemia was 48.2%; in the test on OVCAR-8 ovarian, 96.6%; in the test on OVCAR-5 ovarian, 102%; with OVCAR-4 ovarian it was 71.9%; with SK-OV-3 ovarian, 114%; in the test with IGROV1 ovarian, 62.5%. The growth is 61.7% in the test with OVCAR-3 ovarian; 98.2% with HS 578T breast; 105% in the test with NCI/ADR-RES ovarian; 71.5% in the test with T-47D breast; 104% with BT-549 breast; 99.8% in the test on MDA-MB-435 melanoma. Further, the growth in the test with SW-620 colon was 27.8%; in the test with MCF7 breast it was 25.7%; with HCT-116 colon, -65.7% (active); in the test with HCC-2998 colon it was 116%; in the test on KM12 colon, 99.1%.
Regarding `CCOc1ccc(/C=N/NC(=O)c2cccc3ccccc23)cc1OCC`, the growth in the test with RPMI-8226 leukemia was 83.8%; with OVCAR-8 ovarian, 105%; in the test with OVCAR-5 ovarian it was 104%; in the test on OVCAR-4 ovarian it was 91.9%; in the test with SK-OV-3 ovarian, 99.2%; in the test with IGROV1 ovarian, 108%. Further, the growth with OVCAR-3 ovarian was 96.4%; with HS 578T breast, 98.6%; with NCI/ADR-RES ovarian it was 97.9%; in the test with T-47D breast it was 86.1%; in the test on BT-549 breast it was 86.5%; in the test with MDA-MB-435 melanoma, 111%. In addition, the growth with SW-620 colon is 105%; in the test with MCF7 breast, 92.9%; with HCT-116 colon, 103%; in the test with HCC-2998 colon, 105%; in the test with KM12 colon, 103%.
As for `N#Cc1c(N)nc(Nc2nc3ccccc3[nH]2)nc1-c1ccc(Cl)cc1`, the growth is 94.4% with RPMI-8226 leukemia; 102% in the test on OVCAR-8 ovarian; 107% in the test on OVCAR-5 ovarian; 116% in the test on OVCAR-4 ovarian; 88.4% with SK-OV-3 ovarian; 98.7% in the test with IGROV1 ovarian. Also, the growth with OVCAR-3 ovarian was 127%; with HS 578T breast it was 145%; in the test on NCI/ADR-RES ovarian, 107%; in the test on T-47D breast, 93.8%; in the test on MDA-MB-435 melanoma, 106%; in the test on SW-620 colon, 117%. In addition, the growth was 86.9% in the test with MCF7 breast, 109% in the test on HCT-116 colon and 109% with KM12 colon.
